Experimental findings from PubChem BioAssay (Tox21) are described below.

Molecules are shown by their SMILES. Unmarked numbers belong to inactive results. Results filed as inconclusive are left out. Active and inactive are the calls of the source. Unless noted, calls come from the whole dose curve.

Assay [1] can be described thus: Nuclear factor erythroid 2-related factor 2/antioxidant responsive element (Nrf2/ARE) small molecule agonists: qHTS cell viability counter screen in human keratinocytes (AID 1919968; active = well fitted curve in the direction sought with a large enough effect in the repeat runs; an effect the other way counts as inactive or inconclusive; note: nearly all actives have a fitted effect of over 55% in size). In a few lines:
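KeratinoSens cells (HaCaT keratinocytes stably carrying an ARE-luciferase reporter) were seeded at 1,500 cells/well and rested 5 h at 37 C/5% CO2. They were then exposed to compounds in DMSO for 23 h. Viability was read by CellTiter-Fluor fluorescence after 1 h.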

The nature of assay [2]: Nuclear factor erythroid 2-related factor 2/antioxidant responsive element (Nrf2/ARE) small molecule agonists: luciferase reporter gene qHTS assay in human keratinocytes (AID 1919969). Note: nearly all actives have a fitted effect of over 35% in size. Note: potency is the fitted concentration of half-maximal effect.
For assay [3], the target named is Gonadotropin-releasing hormone receptor (Homo sapiens) (UniProt P30968). The experiment in a line: Human gonadotropin-releasing hormone receptor (GnRHR) small molecule agonists, calcium flux assay in GnRHR-HEK293 cells (AID 1920063). Note: nearly all actives have a fitted effect of over 35% in size. Put shortly:
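HEK293 cells stably expressing human GnRHR were plated 18 h at 37 °C, loaded with calcium dye 1 h at 37 °C, then given compound in agonist mode; fluorescence (Ex/Em 480/540) read kinetically for 3 min at 1 s intervals.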

The target of assay [4] is KiSS-1 receptor (Homo sapiens) (UniProt Q969F8). The experiment in a line: Human kisspeptin (KISS1R) small molecule agonists, calcium flux assay in KISS1R-HEK293 cells (AID 1920064; active = well fitted curve in the direction sought with a large enough effect in the repeat runs; an effect the other way counts as inactive or inconclusive). In a few lines: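 HEK293 cells stably expressing human KISS1R were plated 18 h at 37 °C, loaded with calcium dye for 1 h at 37 °C, then given compound by pin tool. Fluorescence (Ex/Em 480/540) was read kinetically for 3 min.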
KiSS-1 receptor (Homo sapiens), sequence (Q969F8 whole entry, looked up): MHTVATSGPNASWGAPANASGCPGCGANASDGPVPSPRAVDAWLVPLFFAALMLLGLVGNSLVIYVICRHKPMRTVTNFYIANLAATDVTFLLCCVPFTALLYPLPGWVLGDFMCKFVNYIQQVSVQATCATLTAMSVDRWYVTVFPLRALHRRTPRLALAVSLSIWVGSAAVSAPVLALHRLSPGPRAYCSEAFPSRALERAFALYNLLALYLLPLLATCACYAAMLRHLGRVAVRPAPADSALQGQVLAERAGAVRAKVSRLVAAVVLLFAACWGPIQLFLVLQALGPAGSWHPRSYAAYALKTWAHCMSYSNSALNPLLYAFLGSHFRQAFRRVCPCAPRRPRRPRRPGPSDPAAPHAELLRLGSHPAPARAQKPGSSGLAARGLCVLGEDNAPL

A short description of assay [5]: G protein-coupled receptor (GPCR) small molecule agonists, calcium flux assay: HEK293 wild type cell line counter screen (AID 1920065). In a few lines: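 Cells were plated and cultured 18 h at 37 C/5% CO2, then loaded with calcium dye for 1 h at 37 C. Compounds in DMSO were pin-transferred in agonist mode, and fluorescence (Ex/Em 480/540) was read kinetically for 3 min at 1 s intervals.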

Assay [6] can be described thus: p53 small molecule agonists, cell-based qHTS assay with human liver microsomes (AID 1963577).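 Note: p53 response element beta-lactamase reporter cells with liver microsomes plus NADPH.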 In a few lines:
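With metabolic activation: human liver microsomes (0.5 mg/mL final) plus NADPH (0.5 mg/mL final) added alongside compounds to p53RE-bla cells; 16 h 37 C exposure; beta-lactamase read by LiveBLAzer fluorescence.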

Assay [7] in a line: p53 small molecule agonists, cell-based qHTS assay with rat liver microsomes (AID 1963578). In a few lines: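 Metabolic activation by rat liver microsomes and NADPH, each 0.5 mg/mL final, added right after compounds to p53RE-bla reporter cells (4,000/well, plated 5 h earlier). 16 h at 37 C, then LiveBLAzer substrate for 2 h at room temperature in the dark; fluorescence read-out.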

Assay [8] in a line: p53 small molecule agonists, cell-based qHTS assay with human liver microsomes: qHTS cell viability counter screen (AID 1963579). Note: nearly all actives have a fitted effect of over 45% in size. In a few lines:
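Metabolic activation used human liver microsomes and NADPH, both 0.5 mg/mL final, over 16 hours at 37 C on p53RE-bla cells (4,000/well). Cytotoxicity measured by CellTiter-Glo luminescence, 30 min at room temperature.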

Assay [9] is described as follows: p53 small molecule agonists, cell-based qHTS assay with rat liver microsomes: qHTS cell viability counter screen (AID 1963580). Note: nearly all actives have a fitted effect of over 45% in size. Note: potency is the fitted concentration of half-maximal effect. In a few lines: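 HCT-116 p53RE-bla, 4,000 cells/well, 5 h pre-incubation; cpd + rat liver microsomes 0.5 mg/mL + NADPH 0.5 mg/mL (final); 16 h, 37 C; CellTiter-Glo, 30 min RT; luminescence.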
A short description of assay [10]: p53 small molecule agonists, cell-based qHTS assay (AID 1963582; active = well fitted activation curve with a large enough effect in the signal ratio in the repeat runs, not every such curve was filed as active; the % refers to the signal ratio; note: potency is the fitted concentration of half-maximal effect). In a few lines:
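p53RE-bla beta-lactamase reporter cells rested 5 h at 37 C/5% CO2, then received compounds in DMSO by pin transfer and were incubated 16 h at 37 C. LiveBLAzer B/G FRET substrate was loaded for 2 h at room temperature before fluorescence reading.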

Assay [11] concerns the target 5-hydroxytryptamine receptor 2A (Homo sapiens) (UniProt P28223). Put plainly: 5-hydroxytryptamine receptor 2A (HTR2A) small molecule antagonists, cell-based qHTS assay (AID 1963586). Note: nearly all actives have a fitted effect of over 45% in size. In a few lines: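 Antagonist-mode intracellular calcium assay: DOI (4 nM) added after 5 min compound pre-incubation at room temperature to dye-loaded HTR2A-CHO cells. Fluorescence followed for 3 min, sampled every second.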

The target is the same in assay [12]. Put plainly: 5-hydroxytryptamine receptor 2A (HTR2A) small molecule agonists, cell-based qHTS assay (AID 1963587). Note: nearly all actives have a fitted effect of over 30% in size. Put shortly: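 Kinetic calcium-flux fluorescence (2 min, 1 sec intervals) after compound addition in agonist mode. HTR2A-CHO cells were cultured 18 h, then dye-loaded 1 h at 37 C.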
In assay [13] the target is Muscarinic acetylcholine receptor M1 (Homo sapiens) (UniProt P11229). Put plainly: Cholinergic receptor muscarinic 1 (CHRM1) small molecule antagonists, cell-based qHTS assay (AID 1963588). Note: nearly all actives have a fitted effect of over 40% in size. Put shortly: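 CHRM1-CHO calcium-flux assay, antagonist mode. Cells were seeded 18 h, dye-loaded 1 h at 37 C and given compound for 5 min at RT, then acetylcholine was added at 50nM. FDSS fluorescence was read 3 min; 15 concentrations, three runs.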
Muscarinic acetylcholine receptor M1 (Homo sapiens), sequence (P11229 whole entry, looked up): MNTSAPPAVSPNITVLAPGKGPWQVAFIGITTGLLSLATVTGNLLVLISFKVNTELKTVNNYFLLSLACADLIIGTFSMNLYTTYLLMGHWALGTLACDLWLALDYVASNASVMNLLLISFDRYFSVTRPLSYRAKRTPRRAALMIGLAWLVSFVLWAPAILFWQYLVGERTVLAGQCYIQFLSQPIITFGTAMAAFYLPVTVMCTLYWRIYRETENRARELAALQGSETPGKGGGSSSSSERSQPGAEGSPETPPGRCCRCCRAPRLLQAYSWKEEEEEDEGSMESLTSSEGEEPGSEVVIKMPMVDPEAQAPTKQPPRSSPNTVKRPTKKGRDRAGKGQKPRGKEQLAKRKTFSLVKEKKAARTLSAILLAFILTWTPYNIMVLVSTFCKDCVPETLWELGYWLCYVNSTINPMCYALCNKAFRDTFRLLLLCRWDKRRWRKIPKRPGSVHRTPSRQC

Assay [14] has the same target. Put plainly: Cholinergic receptor muscarinic 1 (CHRM1) small molecule agonists, cell-based qHTS assay (AID 1963589). Note: nearly all actives have a fitted effect of over 35% in size. Put shortly:
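CHO cells stably expressing human CHRM1, seeded 18 h at 37 C/5% CO2, dye-loaded 1 h at 37 C, then given compound in agonist mode; intracellular calcium fluorescence read kinetically at 1 s intervals. Fifteen concentrations, three independent runs.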

Assay [15] is described as follows: cAMP Responsive Elements (CRE) small molecule agonists, cell-based qHTS assay (AID 1963590). In a few lines:
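CRE-bla HEK 293T cells in DMEM with 10% dialyzed FBS, NEAA, pyruvate and 25 mM HEPES were plated 18 h at 37 C/5% CO2, then exposed to compounds in DMSO for 3 h before LiveBLAzer B/G FRET substrate addition.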

A short description of assay [16]: cAMP Responsive Elements (CRE) small molecule antagonists, cell-based qHTS assay (AID 1963591; active = well fitted inhibition curve with a large enough effect in the signal ratio in the repeat runs, not every such curve was filed as active; the % refers to the signal ratio). In a few lines:
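CRE-bla HEK293T cells were plated 18 h at 37 °C/5% CO2, pinned with compound in DMSO, then stimulated with NKH477 at 0.25 uM final for 3 h. LiveBLAzer B/G FRET substrate was added and plates incubated 2 h at room temperature.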

Assay [17] deals with Beta-2 adrenergic receptor (Homo sapiens) (UniProt P07550). Put plainly: Adrenergic beta2 receptor (ADRB2) small molecule antagonists, cell-based qHTS assay (AID 1963592). Note: series mostly up to about 92 µM; nearly all actives have a fitted effect of over 50% in size. In a few lines: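 Cells (CHO, stable ADRB2 overexpression) incubated 18-20hr at 37C; compounds added from DMSO; agonist mix (1nM isoproterenol, 100uM IBMX, 25uM Ro-20-1724) added; 0.5hr RT; d2-cAMP and anti-cAMP-cryptate added; 1hr RT; 665/615 nm read.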
Beta-2 adrenergic receptor (Homo sapiens), sequence (P07550 whole entry, looked up): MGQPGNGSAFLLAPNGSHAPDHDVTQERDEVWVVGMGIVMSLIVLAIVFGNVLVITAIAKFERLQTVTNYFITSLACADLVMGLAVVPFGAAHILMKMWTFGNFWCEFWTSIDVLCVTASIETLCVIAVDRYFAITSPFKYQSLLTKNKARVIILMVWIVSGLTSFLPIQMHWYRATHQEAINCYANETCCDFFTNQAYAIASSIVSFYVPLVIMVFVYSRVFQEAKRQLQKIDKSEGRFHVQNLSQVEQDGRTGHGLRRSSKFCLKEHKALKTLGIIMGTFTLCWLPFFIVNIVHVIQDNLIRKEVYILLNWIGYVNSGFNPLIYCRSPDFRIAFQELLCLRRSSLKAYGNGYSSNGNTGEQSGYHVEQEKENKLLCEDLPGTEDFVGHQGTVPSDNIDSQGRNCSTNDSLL

In assay [18] the target is D(2) dopamine receptor (Homo sapiens) (UniProt P14416). The experiment in a line: Dopamine D2 receptor (DRD2) small molecule agonists, cell-based qHTS assay (AID 1963594). Note: nearly all actives have a fitted effect of over 35% in size. In a few lines:
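cAMP accumulation in DRD2-HEK293 cells measured by HTRF after 1 h detection; compounds added 10 min before NKH477 (200nM […]) forskolin-analogue stimulation, 30 min at room temperature, with Ro20-1724 present at 0.1 mM final.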

The target is the same in assay [19]. Put plainly: Dopamine D2 receptor (DRD2) small molecule antagonists, cell-based qHTS assay (AID 1963595; active = well fitted inhibition curve with a large enough effect in the signal ratio in the repeat runs, with a control signal flat; the % refers to the signal ratio). Put shortly: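 HEK293 cells stably expressing DRD2, preincubated with 0.1 mM Ro20-1724 and compounds 10 min, were stimulated with 200 nM NKH477 plus 12 nM quinpirole for 30 min at room temperature; cAMP measured by HTRF (665/620 nm).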
% is set by controls: 0 for no effect and ±100 for the full control effect.

5-hydroxytryptamine receptor 2A (Homo sapiens), sequence (P28223 whole entry, looked up): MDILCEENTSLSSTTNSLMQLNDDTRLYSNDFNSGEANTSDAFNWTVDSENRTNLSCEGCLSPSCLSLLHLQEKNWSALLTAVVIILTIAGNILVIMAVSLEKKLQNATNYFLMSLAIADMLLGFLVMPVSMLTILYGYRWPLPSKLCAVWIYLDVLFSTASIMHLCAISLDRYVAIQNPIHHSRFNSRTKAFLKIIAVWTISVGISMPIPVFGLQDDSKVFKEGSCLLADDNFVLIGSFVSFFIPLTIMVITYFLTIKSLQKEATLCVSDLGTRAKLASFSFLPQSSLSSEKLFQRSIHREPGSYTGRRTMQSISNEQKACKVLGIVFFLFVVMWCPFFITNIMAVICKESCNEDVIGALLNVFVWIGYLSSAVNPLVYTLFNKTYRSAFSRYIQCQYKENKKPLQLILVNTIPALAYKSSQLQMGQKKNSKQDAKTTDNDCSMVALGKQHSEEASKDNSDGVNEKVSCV
Gonadotropin-releasing hormone receptor (Homo sapiens), sequence (P30968 whole entry, looked up): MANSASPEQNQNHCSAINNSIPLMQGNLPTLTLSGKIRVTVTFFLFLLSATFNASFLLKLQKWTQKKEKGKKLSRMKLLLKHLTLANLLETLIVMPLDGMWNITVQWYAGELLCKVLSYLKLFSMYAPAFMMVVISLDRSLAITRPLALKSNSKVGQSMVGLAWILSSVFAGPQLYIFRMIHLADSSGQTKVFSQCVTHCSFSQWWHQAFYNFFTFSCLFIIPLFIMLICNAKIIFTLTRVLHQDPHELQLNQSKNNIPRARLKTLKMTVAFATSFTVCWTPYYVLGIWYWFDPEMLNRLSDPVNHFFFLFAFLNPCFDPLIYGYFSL
D(2) dopamine receptor (Homo sapiens), sequence (P14416 whole entry, looked up): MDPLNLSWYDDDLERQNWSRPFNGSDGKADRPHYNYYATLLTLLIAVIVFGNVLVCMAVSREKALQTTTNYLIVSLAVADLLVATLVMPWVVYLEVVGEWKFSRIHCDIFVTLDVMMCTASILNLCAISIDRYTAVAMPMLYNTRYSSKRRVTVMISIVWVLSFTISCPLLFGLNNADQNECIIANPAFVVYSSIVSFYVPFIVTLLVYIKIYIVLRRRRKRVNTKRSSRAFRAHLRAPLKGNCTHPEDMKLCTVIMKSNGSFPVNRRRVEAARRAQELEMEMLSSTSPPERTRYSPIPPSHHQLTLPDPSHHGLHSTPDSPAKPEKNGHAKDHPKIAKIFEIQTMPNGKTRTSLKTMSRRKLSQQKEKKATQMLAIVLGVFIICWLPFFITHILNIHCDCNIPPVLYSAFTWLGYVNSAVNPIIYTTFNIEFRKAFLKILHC

With `N[C@@H](COP(=O)(O)O)C(=O)O`, the activity change, negative = cytotoxicity in assay [1] was 7.74% [at 19 µM]; in assay [8] it was -1.17% [at 13.5 µM]; in assay [9] it was 4.54% [at 13.5 µM]. In [2], the activity, positive = activation is 0.218% [at 19 µM]. Besides, in assay [3], the activity change was 0.11% [at 11.8 µM, active compounds read high]. For the same compound, the activation in [4] was 0.255% [at 15.8 µM]; in assay [5], -0.0564% [at 11.8 µM]; in [6] it was -0.646% [at 13.5 µM]; in [7] it was -0.0703% [at 13.6 µM]; in assay [10], 1.58% [at 13.5 µM]; in assay [12], -9.17% [at 15.9 µM]. Besides, the activation is 11.1% [at 15.8 µM] in assay [14], -0.511% [at 19 µM] in assay [15] and -3.09% [at 19 µM] in [18]. For the same compound, the values for the activity, negative = inhibition in [11] and in assay [13] were -2.49% [at 12.7 µM] and 5.54% [at 12.6 µM], respectively. Further, the activity change, negative = inhibition in assay [16] is -18.4% [at 18.9 µM]; in assay [17] it was 3.41% [at 19 µM]; in assay [19] it was -1.71% [at 18.9 µM].

For the compound `C=C(C)C1CCC(C)CC1O` (stereo not given), the Potency result in [1], in assay [2], in assay [3], in [6], in assay [7] and in [8] was “inactive” each time. Also, the Potency entry in assay [10], in assay [11], in assay [12], in [13], in assay [14] and in assay [15] was “inactive” in each case. The Potency entry in [16], in assay [17], in assay [18] and in assay [19] was “inactive” in each case. Besides, the result in assay [4] and in assay [5] was inactive. Also, the Potency in assay [9] is 1.62 µM (active).

Consider `CCc1cc(S(=O)(=O)O)c2cc(C(C)C)cccc1-2`, for which the Potency entry in assay [1], in [2], in assay [3], in assay [6], in [7] and in [8] was “inactive” in each case. The Potency entry in assay [9], in [10], in [11], in assay [12], in assay [13] and in [14] was “inactive” in each case. The Potency result in assay [15], in [16], in assay [18] and in assay [19] was “inactive” each time. Moreover, the outcome in [4] and in [5] was inactive.

On to `Cn1nnc2c(C(N)=O)ncn2c1=O`, for which the Potency result in assay [1], in [2], in [3], in assay [6], in assay [7] and in assay [8] was “inactive” throughout. Further, the Potency entry in [9], in assay [10], in [11], in [12], in [13] and in [14] was “inactive” each time. Moreover, the Potency entry in assay [15], in assay [16], in assay [17], in assay [18] and in assay [19] was “inactive” each time. Moreover, the outcome in assay [4] and in assay [5] was inactive.

On to `O=C(O)c1c(O)c(-c2ccccc2)nc2ccccc12`, for which the Potency result in [1], in assay [2], in [3], in assay [6], in [7] and in assay [8] was “inactive” in each case. In addition, the Potency entry in assay [9], in [11], in [12], in [13], in [14] and in assay [15] was “inactive” each time. In addition, the Potency result in [16], in assay [17], in assay [18] and in assay [19] was “inactive” each time. Further, the result in assay [4] and in [5] was inactive. Further, in [10], the Potency was 19.9 µM (active).

Regarding `CCCCCCCCCCCCCCCCCC#N`, the Potency entry in [1], in [2], in assay [3], in assay [6], in [7] and in assay [8] was “inactive” throughout. Besides, the Potency result in assay [10], in assay [11], in [12], in [13], in [14] and in assay [15] was “inactive” each time. The Potency result in assay [16], in [17], in [18] and in [19] was “inactive” in each case. Further, the result in assay [4] and in [5] was inactive. The Potency in [9] was 1.65 µM (active).

Regarding `Oc1ccc(Nc2ccccc2)cc1`, the Potency entry in assay [1], in [3], in assay [6], in [7], in [8] and in [9] was “inactive” throughout. The Potency result in assay [10], in assay [11], in [12], in assay [13], in [14] and in assay [15] was “inactive” each time. The Potency entry in assay [18] and in assay [19] was “inactive” each time. In addition, in [2], the Potency is 61.1 µM (active). The result in [4] and in [5] was inactive.
